Assay results as given in PubChem BioAssay (Tox21).
Results filed as inconclusive are left out. A number with no mark means an inactive call. The source made the active and inactive calls. The call rests on the fitted dose curve; in most records, active means well fitted cell-killing curve with a large enough effect in the repeat runs; inconclusive means weak or mixed curves, or effect the other way; inactive means flat fitted curve, though single readings scatter.

Experiment: cAMP Responsive Elements (CRE) small molecule antagonists, cell-based qHTS assay: qHTS cell viability counter screen (AID 2060913); further: nearly all actives have a fitted effect of over 40% in size
Conditions: CRE-bla HEK293T viability, CellTiter-Glo luminescence, 5 h; series mostly up to 92.4 µM; viability change, negative = cytotoxic: at the top concentration
Procedure, shortened: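 HEK293T CRE-bla, 2,000 cells/well, 18 h preincubation; cpd in DMSO + NKH477 0.25 uM final, 3 h 37 C/5% CO2; LiveBLAzer 2 h RT, then CellTiter-Glo 30 min RT, luminescence.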
On the % scale 0 is the no-effect control and ±100 the full control effect; potency means the concentration at half of the fitted maximal effect.

Row | Structure (SMILES) | viability change, negative = cytotoxic | Potency
1 | CCCCCCCCCCCC[N+](C)(C)CC(=O)[O-] | -16.4% | –
2 | CC(C)[N+](C)(C)CC(O)COc1cccc2ccccc12 (stereo not given) | 0.543% [at 42.5 µM] | –
3 | CO[Si](CCCNCCNCCN)(OC)OC | -0.241% | –
4 | COc1ccccc1/C=C/C=O | – | inactive
5 | COc1ccc2nc(NC(=O)Nc3ccccc3)sc2c1 | -8.66% [at 42.5 µM] | –
6 | CNC(=O)NC | -7.64% | –
7 | CN(C)c1ccc(SC#N)cc1 | -0.473% | –
8 | CCCC(=O)c1cc(O)c(O)cc1O | -0.0407% | –
9 | Cc1ccccc1N=Nc1ccc(N=Nc2c(O)ccc3ccccc23)c(C)c1 | -0.0704% [at 42.5 µM] | –
10 | O=S(=O)(O)c1ccccc1 | – | inactive
11 | COc1ccc(C(=O)NCc2ccc(OCCN(C)C)cc2)cc1OC | 3.79% [at 42.5 µM] | –
12 | COCCOCC(OC)OC | 4.36% [at 42.5 µM] | –
13 | COC(=O)C(c1ccccc1Cl)N1CCc2sccc2C1 (stereo not given) | 0.0696% [at 42.5 µM] | –
14 | CCCCCCCC/C=C\CCCCCCCC(=O)OC(CO)CO | 16.7% | –
15 | COc1cccc2c1C(=O)c1c(O)c3c(c(O)c1C2=O)C[C@@](O)(C(=O)CO)C[C@@H]3O[C@H]1C[C@H](N)[C@H](O[C@@H]2CCCCO2)[C@H](C)O1 | 11.5% [at 42.5 µM] | –
16 | CCCCCCCCCCC=CC1CC(=O)OC1=O (stereo not given) | – | inactive
17 | CCS(=O)(=O)c1ccc(OC)c(C(=O)OC)c1 | 1.74% [at 42.5 µM] | –
18 | C=CCCCCCC | -2.18% | –
19 | CN1CCCN=C1/C=C/c1cccs1 | 16% [at 42.5 µM] | –
20 | O=C(O)CCCl | -7.13% | –

Row | Structure (SMILES) | viability change, negative = cytotoxic | Potency
21 | COc1ccc(/C=C/c2cc(OC)cc(=O)o2)cc1 | 2.04% [at 42.5 µM] | –
22 | O=c1[nH]cc(F)c(=O)[nH]1 | – | inactive
23 | CC[C@H]1O[C@]2(CC[C@@H]1C)C[C@@H]1C[C@@H](C/C=C(\C)C[C@@H](C)/C=C/C=C3\CO[C@@H]4[C@H](O)C(C)=C[C@@H](C(=O)O1)[C@]34O)O2 | – | 30.4 µM (active)
24 | CCCCCCCCCCCl | -0.29% | –
25 | CCCCCCCC/C=C\CCCCCCCC(=O)OCCOC(=O)CCCCCCC/C=C\CCCCCCCC | -0.683% | –
26 | O=C(Cl)c1ccc(Cl)cc1Cl | -9.54% | –
27 | CCN(CC)CCCC(C)Nc1c2ccc(Cl)cc2nc2ccc(OC)cc12 (stereo not given) | -5.9% [at 42.5 µM] | –
28 | O=c1[nH]c2ccccc2n1CCCN1CCN(C(c2ccccc2)c2ccccc2)CC1 | -1.01% [at 42.5 µM] | –
29 | CN1CCC(=C2c3ccccc3CCc3sccc32)CC1 | -3.56% [at 42.5 µM] | –
30 | O=C1NC(=O)C2CC=CCC12 (stereo not given) | -4.8% | –
31 | CCCCC(=O)O[C@]1(C(=O)CO)CC[C@H]2[C@@H]3CCC4=CC(=O)CC[C@]4(C)[C@H]3[C@@H](O)C[C@@]21C | 5.12% [at 42.5 µM] | –
32 | C#Cc1ccc(-c2ccccc2F)cc1 | 4.81% [at 42.5 µM] | –
33 | O=C1OC(=O)c2cc(-c3ccc4c(c3)C(=O)OC4=O)ccc21 | -3.26% | –
34 | Cc1cccc(OCC(O)CNC(C)(C)C)c1C (stereo not given) | 10.6% [at 42.5 µM] | –
35 | C=COCC1CCC(CO)CC1 (stereo not given) | -0.865% | –
36 | Cc1c(C(=O)NN2CCCCC2)nn(-c2ccc(Cl)cc2Cl)c1-c1ccc(Cl)cc1 | 0.504% [at 42.5 µM] | –
37 | OCCN(CCO)c1cccc(Cl)c1 | -1.89% | –
38 | C=CCN(CC=C)CC=C | -3.29% | –
39 | CCc1ccc(C=O)cc1 | 9.33% | –
40 | CN(C)[C@@H](CCOc1cccc2ccccc12)c1ccccc1 | -16.2% [at 42.5 µM] | –
